Screening data from PubChem.
Hits are enriched below; roughly 1.4% of the tested compounds scored in any of these assays.
HttQ103 aggreg = reduces HttQ103-GFP aggregates in PC12 cells | 1.1% of 220,000 active | Potency, µM (top dose mostly 46.1 µM), for the others: top-dose activity change, negative = inhibition, usual class: inhibitors | PC12 HttQ103-GFP aggregates, Acumen cytometry, 40 h; further: on the % scale 0 is the no-effect control and ±100 the full control effect; nearly all actives have a fitted effect of over 60% in size
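Quantitative HTS on tebufenozide-induced (100 nM) PC12 cells stably expressing polyQ103 Huntingtin exon 1–GFP. Reduction of bright GFP aggregates, detected by laser scanning cytometry after lysis, identified actives across the titration.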
ERK EGF block = EGF-driven ERK pathway inhibition | HEK293-V1b, EGF-stimulated phospho-ERK AlphaScreen | Potency, µM (highest dose often 11.5 µM), without a hit: at the top dose activity change, negative = inhibition, most hits filed as inhibitors | 0.41% of 130,000 active | AID 1454;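 further: plate controls were stimulated vehicle wells for no effect and unstimulated vehicle basal for full effect; nearly all actives have a fitted effect of over 55% in size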
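HEK293 cells stably expressing V1b receptor, serum-reduced (1% FBS) overnight, pretreated 30 min with compound, then stimulated 5 min with 25 nM EGF; phospho-ERK detected by AlphaScreen SureFire. AC50 from Hill fits, normalized to DMSO and EGF.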
HTT ATP protect = protects HTT-Q103 PC12 cells, measured by ATP; PC12 HTT-Q103 induced, cytoprotection, ATP luminescence, 40 h; Potency, µM (highest dose often 56.4 µM), inactives show cytoprotection (ATP increase), most hits filed as activators; 0.14% of 230,000 active; AID 1471; further: % of control where 0% means no effect; nearly all actives have a fitted effect of over 45% in size
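ATP quantification (ATPlite) reports survival of PC12 cells in which tebufenozide, 100 nM final, switches on Htt exon 1 with 103 glutamines linked to GFP; compounds are titrated.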
Numbers without * were called inactive; [ ] = remark or other dose. The call rests on the fitted dose curve; in most records, active means well fitted curve in the direction sought with a large enough effect; inconclusive means small, poorly fitted or top-dose-only effect, or another doubt; inactive means no such curve, though single readings can be large; an effect the other way counts as inactive or inconclusive. Potency means the concentration at half of the fitted maximal effect.

O=C(Nc1nccs1)C(c1ccccc1)N1CCCC1 (configuration not stated) was read as HttQ103 aggreg -5%, ERK EGF block -7% and HTT ATP protect 1.4µM*.
`COC(=O)N1CCC2(CC1)CCN(C(c1ccccc1)c1ccccc1)CC2` gave ERK EGF block 4% and HTT ATP protect -54%.
COc1cccc(C(=O)C(C#N)=C(SC)SC)c1 was read as HttQ103 aggreg 4%[9.22 µM], ERK EGF block inconclusive and HTT ATP protect -34%[10 µM].
`O=C(CCCCCn1c(=O)[nH]c2ccccc2c1=O)N1CCN(Cc2ccc3c(c2)OCO3)CC1` gave HttQ103 aggreg 13µM* and HTT ATP protect 2%[10 µM].
For CN(C)c1ccc(-c2cc(NCc3cccnc3)ncn2)cc1 the results were ERK EGF block 13% and HTT ATP protect -76%.
C=C1C(=O)C=C2CN(C(=O)c3ccccc3)[C@@](Cc3ccc(OC)cc3)(C(=O)OC)[C@@H]12 was read as ERK EGF block 13µM* and HTT ATP protect -116%.
`O=C(CSc1nnc(Cn2nnc3ccccc32)o1)N(Cc1ccc(Cl)cc1)c1ccccc1` gave HttQ103 aggreg 7.1µM* and HTT ATP protect -13%.
For Oc1ccc2ccccc2c1/C=N/Nc1nnc(-c2ncc[nH]2)c2ccccc12 the results were HttQ103 aggreg 0.79µM* and HTT ATP protect -76%[10 µM].
For O=C(O)c1ccc(-c2nc(-c3ccccc3Cl)cs2)cc1 the results were HttQ103 aggreg 23%, ERK EGF block 1% and HTT ATP protect -63%.
`COc1ccc2c(c1)N(C[C@@H](C)CN(C)C)c1ccccc1S2` gave HttQ103 aggreg -5%[20.6 µM], ERK EGF block -7%[25.7 µM] and HTT ATP protect -48%[17.1 µM].
CC1=CC(=O)C2=C(C)C[C@H](OC(=O)Cc3ccccc3)C3[C@H](OC(=O)[C@H]3C)C12 (some centres not stated) was read as ERK EGF block -6% and HTT ATP protect -21%.
C=CCOc1ccccc1CNc1ccc2c(c1)OCCO2 was read as HttQ103 aggreg 14µM*, ERK EGF block 1% and HTT ATP protect -168%.
Cc1ccc(CNC(=O)C(Cc2ccccc2)NS(=O)(=O)c2cccs2)cc1 (configuration not stated) was read as HttQ103 aggreg inconclusive and HTT ATP protect 6%.
Screening COC(=O)c1nnc(C(=O)NCc2ccccc2)c2[nH]c3ccccc3c12 returned ERK EGF block -1% and HTT ATP protect inconclusive.
For COc1ccc(N=Cc2cc(Cc3ccccc3Cl)cc([N+](=O)[O-])c2O)cc1OC the results were HttQ103 aggreg 22µM*, ERK EGF block 6% and HTT ATP protect 35µM*.
Cc1ccc(OCCNS(=O)(=O)c2ccc(N3CCCC3=O)cc2)cc1 was read as HttQ103 aggreg 11µM*, ERK EGF block 2% and HTT ATP protect 18%[10 µM].
`N=C(N)CCNC(=O)[C@@H]1CCC(N)=N1` gave HTT ATP protect 6%[10 µM].
COc1ccc(C(=O)NC(=S)N(Cc2ccccc2)Cc2ccccc2)cc1 was read as HttQ103 aggreg 10µM* and HTT ATP protect 12%.
For CCc1c(C)nc2ncnn2c1NCCc1ccc(Cl)cc1 the results were HttQ103 aggreg -19%[9.22 µM], ERK EGF block 0% and HTT ATP protect 10%[10 µM].
Screening COc1ccc(C(C)(C)C)cc1NC(=O)Nc1ccc2c(c1)OCO2 returned HttQ103 aggreg 18µM*, ERK EGF block 0% and HTT ATP protect 12%[10 µM].
`COC(=O)C1=C(C)NC(C)=C(C(=O)OCCCN2CCC(c3ccccc3)(c3ccccc3)CC2)C1c1cccc([N+](=O)[O-])c1` (configuration not stated) gave HttQ103 aggreg inconclusive and HTT ATP protect -196%.
`CCN(CC)Cc1ccc(NC(=O)c2sc3cc(Cl)ccc3c2Cl)cc1` gave HttQ103 aggreg -8%[9.22 µM], ERK EGF block 28µM* and HTT ATP protect 13%[10 µM].
Screening O=C(O)C(Oc1ccc2c(-c3ccccc3)cc(=O)oc2c1)c1ccccc1 (configuration not stated) returned HttQ103 aggreg 17%[9.22 µM], ERK EGF block 0%[57.5 µM] and HTT ATP protect -1%[10 µM].
Screening NC(=O)C[C@@H](N)C(=O)O returned HTT ATP protect -13%.
O=C(c1cc2nc(-c3ccc(F)cc3)cc(C(F)(F)F)n2n1)N1CCCCC1c1cccnc1 (configuration not stated) was read as HttQ103 aggreg 8.9µM*, ERK EGF block inconclusive and HTT ATP protect -46%.
Screening O=c1c(-c2ccc(O[C@@H]3O[C@H](CO)[C@@H](O)[C@H](O)[C@H]3O)cc2)coc2cc(O)cc(O)c12 returned ERK EGF block -12% and HTT ATP protect 12%[1.9 µM].
Screening C/C(CCN1CCc2nc(-c3ccccc3)c(-c3ccccc3)cc2C1)=N\O[C@@H](C)CN1CCCc2nc(C)c(C)cc21 returned HTT ATP protect 32%[10 µM].
CC(C)N1CCN(c2ccc(OC[C@@H]3CO[C@@](Cn4cncn4)(c4ccc(Cl)cc4Cl)O3)cc2)CC1 was read as HttQ103 aggreg 6%[20.6 µM], ERK EGF block 15%[25.7 µM] and HTT ATP protect -20%[40.3 µM].
Cc1cc(Nc2c(C)n(C)n(-c3ccccc3)c2=O)n2c(nc3ccccc32)c1C#N was read as HttQ103 aggreg -10% and HTT ATP protect -27%.
For O=C(Cl)c1cccc([N+](=O)[O-])c1 the results were HTT ATP protect 4%.
For Cc1nc(SCC(=O)O)c2oc3ccccc3c2n1 the results were HttQ103 aggreg 10% and HTT ATP protect -23%.
For Cc1c(C(=O)O)[nH]c2ccc([N+](=O)[O-])cc12 the results were HttQ103 aggreg 15% and ERK EGF block 9%.
Cc1c(C(=O)Nc2ccncc2)sc2nc(-c3ccccc3)cn12 was read as HttQ103 aggreg inconclusive and HTT ATP protect 12%[10 µM].
`O=C(NCc1ccncc1)c1ccc(Oc2ccccc2)cc1` gave HttQ103 aggreg 11µM*, ERK EGF block -1% and HTT ATP protect 0%[10 µM].
`c1cn(-c2ncnc3ccc(-c4ccoc4)cc23)cn1` gave HTT ATP protect 2.5µM*.
O=C(COc1ccccc1Cl)NC(=S)Nc1ccc(CN2CCOCC2)cc1 was read as HttQ103 aggreg -8% and ERK EGF block -12%.
For CN(C)/C=C(/C(=O)c1ccccc1)n1cncn1 the results were HttQ103 aggreg 8%, ERK EGF block -7% and HTT ATP protect 23%[10 µM].
CO[C@@H]1COC(=O)[C@H]2CCCN2C(=O)[C@@H](C)COC(=O)[C@H](COCc2ccccc2)NC(=O)C/C=C\[C@H]1C was read as HTT ATP protect 10%[10 µM].
Cc1cc(C)n(CCNC(=O)c2cc(COc3ccc4ncccc4c3)on2)n1 was read as HttQ103 aggreg 5%[9.22 µM], ERK EGF block 11%[57.5 µM] and HTT ATP protect 7%[10 µM].
Screening Cc1cc(Nc2cccc([N+](=O)[O-])c2)n2c(nc3ccccc32)c1C#N returned HttQ103 aggreg 2.8µM* and HTT ATP protect -2%[10 µM].
`COC(=O)NC(/C=C/c1ccccc1)[C@]1(C(C)=O)CCCC1=O` (some centres not stated) gave HTT ATP protect -1%[10 µM].
CC(=O)Nc1ccc(C(=O)N/N=C/c2ccccc2OC(=O)c2ccc(Cl)cc2)cc1 was read as HttQ103 aggreg inconclusive and HTT ATP protect -36%.
Screening COc1ccc(O)c(/C=N/NC(=S)Nc2cccnc2)c1 returned HttQ103 aggreg 13µM*, ERK EGF block 1% and HTT ATP protect -148%.
Screening CC(C)CN1CCC2(CC1)CCN(C(=O)c1csnn1)CC2 returned ERK EGF block 10% and HTT ATP protect 15%.
For COC(=O)c1ccc(N)c(N=CC2=C(O)CC(C)(C)CC2=O)c1 the results were HttQ103 aggreg 1% and ERK EGF block 3%.
